LASV entry inh = qHTS for Inhibitors of binding or entry into cells for Lassa Virus. hit rate 1.2% among 300,000. Lassa virus pseudotype entry inhibition, cell reporter. Potency, µM (doses to about 37.9 µM), without a hit: top-dose activity change, negative = inhibition, hits mostly inhibitors; calls by dose curve; tested in HEK293 cells; also: potency is read from the fitted curve at half-maximal effect; nearly all actives have a fitted effect of over 50% in size
Pf growth 96h = Primary qHTS for delayed death inhibitors of the malarial parasite plastid, 96 hour incubation | P. falciparum luciferase reporter growth, 96 h | Potency, µM (series often up to 28.7 µM), for inactives: at the top dose activity change, negative = inhibition, most hits filed as inhibitors | hit rate 6.9% among 320,000 | AID 504834, 2011; also: potency is read from the fitted curve at half-maximal effect
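96 h incubation, 37 C, 5% CO2, of luciferase-reporter P. falciparum-infected RBCs (2% hematocrit, 0.05% parasitemia final) with test compounds; endpoint luminescence.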
HCV inhibitor = qHTS Assay for Inhibitors of Hepatitis C Virus (HCV) | Potency, µM (series often up to 41.8 µM), for inactives: at the top dose activity change, negative = inhibition, hits mostly inhibitors | Huh7.5.1 HCVcc-Cre infection, luciferase reporter, 44 h | AID 651820, 2012 | hit rate 3.4% among 340,000; also: potency is read from the fitted curve at half-maximal effect
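Whole-lifecycle infectious HCVcc-Cre system; cells 1,000/well, compound then virus (~0.5 moi) added 4 h after plating, 44 h culture. Luciferase read 15 sec following 15 min substrate incubation, room temp.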
Pf growth 48h = Primary qHTS for delayed death inhibitors of the malarial parasite plastid, 48 hour incubation. P. falciparum luciferase growth in erythrocytes, 48 h. Potency, µM (doses to about 28.7 µM), for the others: at the highest dose activity change, negative = inhibition, actives largely listed as inhibitors. hit rate 5.9% among 310,000. AID 504832, 2011; also: potency is read from the fitted curve at half-maximal effect
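Read-out is firefly luciferase luminescence from an integrated reporter in P. falciparum, so falling signal marks reduced parasite growth. Infected erythrocytes were at 2% hematocrit and 0.1% parasitemia (final) in Albumax-supplemented RPMI 1640.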
Marburg entry inh = qHTS for inhibitors of binding or entry into cells for Marburg Virus; Marburg virus pseudotyped entry inhibition, cell reporter; Potency, µM (titrated, usually from 37.8 µM), for inactives: at the top dose activity change, negative = inhibition, usual class: inhibitors; hit rate 1.8% among 300,000; calls by dose curve; tested in HEK293 cells; also: potency is read from the fitted curve at half-maximal effect
HCMV antiviral = qHTS Assay for inhibitors of the human cytomegalovirus (HCMV) | HFF cells, HCMV-luciferase reporter, 72 h; hits give low values | AID 1259415, 2018 | activity change, negative = inhibition, % at 57.5 µM | hit rate 4.5% among 410,000; in the data active = activity change below about -60%; inconclusive = no clear call, values can overlap the other calls; inactive = above about -39%
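Steps: HFFs plated, 16 h 37C; compounds added; HCMV-luciferase added to MOI 1 PFU/cell; 72 h 37C; OneGlo reagent, 5 min room temperature; luminescence read, normalized to controls.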
An asterisk follows results filed as active; ? = inconclusive; / = no result given; [ ] = remark or other dose. Compounds with a hit are over-represented: about 14% of the library has one in this group of screens. Unless noted, calls follow the shape of the dose curve; as a rule, active = well fitted inhibition curve with a large enough effect; inconclusive = small, poorly fitted or top-dose-only effect, or another doubt; inactive = no such curve, though single readings can be large or run the other way. % is scaled to controls: 0 for no effect and ±100 for the full control effect.

SMILES | LASV entry inh | Pf growth 96h | HCV inhibitor | Pf growth 48h | Marburg entry inh | HCMV antiviral
Cc1cc(C)c(NC(=O)CSC2=Nc3ccccc3C3=NC(CC(=O)NCc4cccs4)C(=O)N23)c(C)c1 (stereo not drawn) | 22%[46.1 µM] | / | / | / | 20%[46.1 µM] | -2
COc1ccc(-c2cnnc(N/N=C/c3ccc(C)o3)n2)cc1 | ? | 4.1µM* | 15% | ? | -17%[14.2 µM] | ?
CC(NC(=O)CN1C(=O)NC2(CCCCCC2)C1=O)c1ccccc1 (stereo not drawn) | 7% | -28% | ? | ? | ? | -61*
CCSc1nc2c(c(=O)[nH]1)C(c1cccnc1)C(C(=O)OC)=C(C)N2 (stereo not drawn) | 1% | 125% | 4% | -9% | -1% | 62
COc1ccc(C(C)=O)cc1Cn1c(C)c(C(=O)NCc2cccc(C(F)(F)F)c2)sc1=O | / | / | / | / | / | -10
COc1ccc(NC(=O)Cn2cnc3ccc(S(=O)(=O)N4CCC(C)CC4)cc3c2=O)c(OC)c1 | 0%[46.1 µM] | / | / | / | -26%[46.1 µM] | 14
CC(C)NC(=O)N1[C@H](c2cccs2)[C@@H](C)C(=O)[C@@H](C)[C@@H]1c1cccs1 | 29%[46.1 µM] | / | / | / | 5%[46.1 µM] | -8
O=C(CN1CCCCC1)Nc1nc(-c2ccc(Cl)cc2)cs1 | -25%[46.1 µM] | 1% | 10µM* | -7% | 9%[46.1 µM] | ?
COc1ccc2cc(CCNC(=O)C3CC3)c(=O)[nH]c2c1 | 19% | ? | -3% | ? | 19% | 41
CCn1cc(C(=O)NC(C)C)c(=O)c2cc(F)c(N3CCN(C(=O)c4ccco4)CC3)cc21 | 8%[46.1 µM] | 5.9µM* | ? | 5.2µM* | -5%[46.1 µM] | -27
CSc1ncc2c(n1)-c1ccccc1N(Cc1ccc(F)cc1)S2(=O)=O | -3%[46.1 µM] | / | / | / | / | -1
O=c1c2ccccc2nc2n1CCc1ccc(Br)cc1-2 | / | / | / | / | / | -11
CCN1CCN(C2=C(NS(=O)(=O)c3ccc(Br)cc3)C(=O)c3ccccc3C2=O)CC1 | / | ? | ? | 2.6µM* | / | -112*
O=C(O)c1ccc(S(=O)(=O)N2CCC(c3nc(-c4ccccc4Cl)no3)CC2)cc1 | -5% | 9.3µM* | 10% | -24% | 4% | 28
CCCOC(=O)c1cccc(Nc2nc(CCC)cc(=O)[nH]2)c1 | -22%[46.1 µM] | / | / | / | ? | ?
O=C(COc1cccc(C(F)(F)F)c1)NCC(c1cccs1)N1CCOCC1 (stereo not drawn) | / | 15µM* | ? | 13µM* | / | -12
COc1cccc(C(C(=O)NC2CCCC2)N(C(=O)c2ccco2)c2ccccc2)c1OC (stereo not drawn) | / | -19% | -5% | 9.3µM* | ? | -30
c1ccc(C(CN2CCOCC2)c2ccccc2)cc1 | -2% | 8.3µM* | 17% | 0% | 20% | 40
O=[N+]([O-])/C=C/c1cn(Cc2ccc(F)cc2)c2ccccc12 | ? | ? | 8.9µM* | ? | 7.3µM* | ?
CC(C)(C)c1ccc(-c2n[nH]c(=S)n2C2CCCC2)cc1 | ? | 47% | ? | / | ? | -91*
COc1ccc([C@H]2CN(CCc3ccccc3)C(=O)[C@@H]2CC(=O)Nc2ccccc2)cc1 | / | / | / | / | / | 21
CCCCCCCNC1=CC(=O)CC(c2ccccc2)C1 (stereo not drawn) | ? | ? | ? | 9.3µM* | ? | -88*
O=C(NC(=S)Nc1ccc(NC(=O)c2cccs2)cc1)c1cc2ccccc2o1 | -5% | 68% | -3% | 3.3µM* | ? | -16
NC1=C(Cl)C(=O)c2ccc(S(N)(=O)=O)cc2C1=O | ? | / | 0.56µM* | / | 2µM* | -101*
Cc1noc(C)c1C(=O)Nc1ccc2c(c1)CCC2 | 43%[14.3 µM] | 15µM* | / | 24% | 14% | 42

Bioassay records: PubChem, National Center for Advancing Translational Sciences (NCATS)
